High-throughput results: PubChem, National Center for Advancing Translational Sciences (NCATS)
Hits are enriched below; roughly 21% of the tested compounds scored in any of these assays.
CHX counter – counter-screen for Shiga toxin inhibitors: cycloheximide protein synthesis inhibition; max response, %; 300,000 tested, 12% active; AID 2314; cell reporter, cycloheximide protein synthesis inhibition counterscreen; in the data active = max response mostly above about 13%, no sharp cut-off; inactive = mostly below about 14%; note: read at 38.3 µM for the half of the compounds with a filed dose; 0% is about no effect
Pf growth 48h – inhibits P. falciparum growth in the first generation, 48 h | P. falciparum luciferase growth in erythrocytes, 48 h | Potency, µM (series often up to 28.7 µM), inactives show at the top dose activity change, negative = inhibition, usual class: inhibitors | 310,000 tested, 5.9% active; note: potency is the fitted concentration of half-maximal effect; % is set by controls: 0 for no effect and ±100 for the full control effect
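A one-generation exposure of luciferase-tagged malaria parasites in RPMI 1640/Albumax erythrocyte culture, 37 C and 5% CO2. Inhibition is inferred from decreased luminescence after adding detection reagent.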
Pf growth 96h – inhibits malaria parasite growth, 96 h; P. falciparum luciferase reporter growth, 96 h; Potency, µM (top dose mostly 28.7 µM), without a hit: top-dose activity change, negative = inhibition, usual class: inhibitors; 320,000 tested, 6.9% active; note: potency is the fitted concentration of half-maximal effect; % is set by controls: 0 for no effect and ±100 for the full control effect
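P. falciparum expressing integrated firefly luciferase grown in erythrocytes (2% hematocrit, 0.05% parasitemia final) with compounds for 96 hours at 37 C, 5% CO2. Growth inhibition read as loss of luminescence after adding luciferase detection reagent.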
Shiga inhibitor – blocks Shiga toxin action in Vero cells. Vero cells, Shiga toxin protein synthesis inhibition reporter. inhibition, % at 38.7 µM. 290,000 tested, 9.2% active. AID 2315; in the data active = inhibition mostly above about 28%, no sharp cut-off; inactive = mostly below about 43%; note: 0% is about no effect
HCV inh – blocks hepatitis C virus; Huh7.5.1 HCVcc-Cre infection, luciferase reporter, 44 h; Potency, µM (top dose mostly 41.8 µM), without a hit: at the top dose activity change, negative = inhibition, hits mostly inhibitors; 340,000 tested, 3.4% active; note: potency is the fitted concentration of half-maximal effect; % is set by controls: 0 for no effect and ±100 for the full control effect
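Cells seeded at 1,000/well and cultured 4 h, then compounds added followed by HCVcc-Cre virus (~0.5 moi). After 44 h further culture, luciferase substrate was added, plates held 15 min at room temperature, and luminescence read for 15 sec.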
HCMV antiviral – human cytomegalovirus inhibition. HFF cells, HCMV-luciferase reporter, 72 h; active compounds read low. activity change, negative = inhibition, % at 57.5 µM. 410,000 tested, 4.5% active. AID 1259415; in the data active = activity change below about -60%; inconclusive = no clear call, values can overlap the other calls; inactive = above about -39%; note: % is set by controls: 0 for no effect and ±100 for the full control effect
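Screen run at 2 compound doses on HFFs infected with reporter HCMV, MOI 1 PFU/cell. Luciferase activity from cell lysates at 72 h post infection gave inhibition relative to buffer-only and Salinomycin wells.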
* marks the source's active call; other numbers are inactive results; ? = inconclusive; / = not tested or not shown; ! = not confirmed by another sample; [ ] = dose if it differs, or a comment. Unless noted, calls come from the whole dose curve; as a rule, active = well fitted inhibition curve with a large enough effect; inconclusive = small, poorly fitted or top-dose-only effect, or another doubt; inactive = no such curve, though single readings can be large or run the other way.

SMILES	CHX counter	Pf growth 48h	Pf growth 96h	Shiga inhibitor	HCV inh	HCMV antiviral
CCCN(Cc1nnc(-c2ccccc2Cl)o1)C(=O)COc1ccc(Cl)cc1	/	?	?	/	?	60
Cc1nc2ccccc2c2oc(C(=O)NCCN3CCCCC3C)cc12 (stereo not drawn)	2	?	?	-12	?	5
CCOC(=O)CS(=O)(=O)c1nc(-c2ccccc2)cc(C(F)(F)F)n1	-3	0%	39%	31	?	-103*
NC(=O)c1ccccc1OCC(=O)Nc1ccc2c(c1)OCCO2	/	108%	71%	/	-22%	14
O=C(Nc1ccccc1)Oc1ccc[nH]c1=O	21*	16%	42%	16	15%	-39
CCCCn1c(N)c(N(CC)C(=O)c2cccc(OC)c2)c(=O)[nH]c1=O	-4	11%	-12%	-7	5%	-72*
O=C(NCCc1ccccc1)c1ccc2c(c1)OCO2	-1	-17%	?	-3	7%	-79*
Cc1cc(C)n2nc(SC(C)C(=O)N(C)c3ccccc3)nc2n1 (stereo not drawn)	/	?	?	/	10%	-31
O=C(O)c1cc2cccc(S(=O)(=O)N3CCCCC3)c2cc1O	-4	0%	20%	-7	18%	?
COc1ccc(-c2csc(NC(=O)C3CCN(c4ncnc5sc(C)c(C)c45)CC3)n2)cc1OC	/	?	?	/	2.5µM*	-100*
Cc1ccc(C)c2c(N)c3c(nc12)CCCCC3 (tested in a mixture with another compound)	-2	?	?	-13	?	-70*
NC(=O)Cn1c(=O)n(CCCCCC(=O)NCc2ccccc2Cl)c(=O)c2sccc21	/	/	/	/	/	-23
Cc1ccc(Nc2nc3nonc3nc2Nc2cccc(C(F)(F)F)c2)cc1Cl	/	/	/	/	/	-100*
Cc1ccccc1C(=O)n1nc(-c2cccnc2)nc1NCc1ccc(F)cc1	/	/	/	/	/	-5
CN1CCC(=C2c3ccccc3CC(=O)c3sccc32)CC1	-3	15µM*	10µM*	-14	?	-65*!
Cc1ccc(CS(=O)(=O)Cc2ccc(C(=O)NCc3cccs3)o2)cc1	1	-17%	?	19	-4%	-89*
O=C(Nc1ccccc1)c1ccccc1NC(=O)C1CCCCC1	-3	-24%	76%	-1	-15%	-23
CC(C)C[C@H]1C(=O)N2CCC[C@H]2[C@]2(O)O[C@](NC(=O)[C@@H]3C=C4c5cccc6[nH]c(Br)c(c56)CC4N(C)C3)(C(C)C)C(=O)N12 (stereo partly drawn)	-1	2.3µM*	4.1µM*	-8	-1%	-17
O=C(Nc1ccc(OCc2cc(=O)n3c4c(sc3n2)CCCC4)cc1)c1ccccc1	/	/	/	/	/	-105*
CC(OC(=O)/C=C/c1ccc2ccccc2n1)C(=O)Nc1ccc(S(N)(=O)=O)cc1 (stereo not drawn)	/	10%	2%	/	13%	24
CCc1ccc(CNC(=O)c2cc3c(C)nc4ccccc4c3o2)cc1	-3	-19%	?	5	11µM*	-64*
CCc1sc(N(C(=O)Cc2ccccc2)c2ccc(F)cc2)nc1-c1ccccc1	-1	/	27%	-11	4%	-15
Cc1ccc(C)c(CN2C(=O)c3ccccc3S(=O)(=O)c3ccc(C(=O)N(C)C4CCCCC4)cc32)c1	/	/	/	/	/	-76*
O=C(C[C@@H]1C/C=C/CC[C@H](Cc2ccc(F)cc2)C(=O)OCCNC1=O)N[C@H](CO)Cc1ccccc1	/	/	/	/	10µM*	-17
C=CC(=O)Nc1ccc(Nc2nc(NC3CCC(N(C)C)CC3)nc3c2ncn3C(C)C)cc1 (stereo not drawn)	/	/	/	/	1.3µM*	/
SMILES	CHX counter	Pf growth 48h	Pf growth 96h	Shiga inhibitor	HCV inh	HCMV antiviral
COc1ccc(NC(=O)Nc2nnc(SCC(=O)Nc3cccc(C)c3C)s2)cc1	/	/	/	/	/	-7
Nc1c(C(=O)NCc2ccco2)c2nc3ccccc3nc2n1Cc1ccc(F)cc1	5	1.9µM*	?	7	?	6
COc1ccc(Nc2cc3c(cn2)cc(-c2cccc(C(F)(F)F)c2)n3C)c(OC)c1	/	/	/	/	/	-1
O=C(c1cccc(C(F)(F)F)c1)C1CCCN(Cc2ccccc2O)C1 (stereo not drawn)	5	?	8.3µM*	-9	3%	5
O=S1(=O)C[C@H]2NC(=S)N(c3ccccc3)[C@H]2C1	-4	8%	-2%	-4	10%	-24
COc1ccc2c(c1)CCc1c(C(=O)N3CCCCCC3)noc1-2	46*	82%	?	114*	/	44
O=C(CCCN1C(=O)/C(=C\c2ccco2)SC1=S)Nc1ccc(O)cc1C(=O)O	-3	11%	2%	-1	-2%	-38
CN(C(=O)CSc1n[nH]c(N)n1)C1CCCCC1	/	/	/	/	17%	-28
CC(C)(C)CC(=O)O/N=C(\N)c1ccncc1	3	-22%	?	27	12%	-38
CSc1ccc(NC(=O)NCc2cccnc2)cc1	28*	27%	33%	39*	-14%	-19
Cc1ccc(NC(=O)CSc2ccc(-c3sc(-c4ccccc4)nc3C)nn2)cc1F	/	/	/	/	/	6
COc1cc(C2NC(=O)N(C)C(C)=C2C(=O)OCc2ccccc2)cc(Br)c1O (stereo not drawn)	-1	-5%	-2%	1	-8%	-14
CC(=O)N1C[C@H]2CON(C)[C@H]2C[C@H]1c1ccccc1Br	/	/	/	/	11%[8.37 µM]	-3
N#C/C(=C(/O)COC(=O)CSc1ccc2ccccc2c1)c1nc2ccccc2[nH]1	9	18%	44%	-7	7%	-102*
Cc1cc(Nc2cccc(C(F)(F)F)c2)ncn1	/	/	/	/	/	-7
Oc1ccc(CNc2ccc(F)cc2)c2cccnc12	1	?	?	62	?	-14
COc1ccc(CN2CCCC(C(=O)c3ccc4c(c3)OCO4)C2)c(F)c1 (stereo not drawn)	0	-5%	4%	-2	-16%	?
CC(C)N(C(=O)[C@H]1C[C@H](CC(=O)NCCC2=CCCCC2)C(=O)N2CCc3c([nH]c4cc(-c5ccco5)ccc34)[C@]12C)C(C)C	/	/	/	/	-3%	1
C=CCNc1oc(-c2ccc(OC)cc2)nc1C#N	43*	45%	18%	78*	?	11
CC(C)C(=O)NC(NC(=S)Nc1cccc2cccnc12)C(Cl)(Cl)Cl (stereo not drawn)	-1	?	-16%	3	?	-9
COC(=O)c1c(NC(=O)CCCOc2ccc(C(C)(C)C)cc2)sc2c1C(C(=O)OC)CC2 (stereo not drawn)	15	/	/	25	/	-84*
Cc1cc(C(=O)Nc2c(C)nn(Cc3ccc(F)cc3)c2C)on1	1	/	14%	36	3%	37
